This is part of a sample that, as a whole, favours compounds with a hit. Of some 83,000 tested, about 20% had one in any assay.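 Single-dose data. Exposure time 48 hours. Values below 10 considered active.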 Unmarked numbers belong to inactive results. The source made the active and inactive calls.

Growth data for eight molecules are collected here from PubChem BioAssay (NCI).

Test systems include SR leukemia; RPMI-8226 leukemia; OVCAR-8 ovarian; OVCAR-5 ovarian; OVCAR-4 ovarian; SK-OV-3 ovarian; IGROV1 ovarian; OVCAR-3 ovarian; HS 578T breast; NCI/ADR-RES ovarian; T-47D breast; BT-549 breast; MDA-MB-435 melanoma; SW-620 colon; MCF7 breast; HCT-116 colon; HCC-2998 colon; KM12 colon.
What all share (assay): NCI-60 one-dose screen, 48 h (100 = growth as untreated, 0 = no growth, -100 = all killed)
Holding throughout (conditions): 10 µM unless noted

Turning to `Oc1cccc(CCc2ccc(Oc3cc(CCc4cccc(O)c4)cc(O)c3O)cc2)c1`, the growth in the assay on SR leukemia is 35.9%; in the assay on RPMI-8226 leukemia, 39.5%; with OVCAR-8 ovarian, 75.3%; with OVCAR-5 ovarian, 107%; in the assay with OVCAR-4 ovarian, 58.9%; with SK-OV-3 ovarian, 94.8%. Besides, the growth in the assay with IGROV1 ovarian was 41.7%; in the assay on OVCAR-3 ovarian, 63.8%; in the assay on HS 578T breast, 84.4%; in the assay with NCI/ADR-RES ovarian, 82.1%; in the assay with T-47D breast, 73%; in the assay on BT-549 breast, 82%. Also, the growth in the assay with MDA-MB-435 melanoma was 68.6%; in the assay on SW-620 colon, 79%; in the assay with MCF7 breast, 77.8%; with HCT-116 colon, 73.2%; in the assay with HCC-2998 colon, 92%; in the assay with KM12 colon it was 81.5%.

In the case of `O=S(=O)(NCCNc1nccc(-c2c(-c3cccc(F)c3)nc3sccn23)n1)c1ccc(Cl)cc1`, the growth was 40.6% in the assay on SR leukemia; 59.4% with RPMI-8226 leukemia; 53.6% in the assay with OVCAR-8 ovarian; 93.3% in the assay on OVCAR-5 ovarian; 63.6% with OVCAR-4 ovarian; 94.9% with SK-OV-3 ovarian. The growth was 15.8% with IGROV1 ovarian; 65.4% in the assay on OVCAR-3 ovarian; 72.5% in the assay on HS 578T breast; 67.7% with NCI/ADR-RES ovarian; 43.2% in the assay with T-47D breast; 71.3% with BT-549 breast. Besides, the growth with MDA-MB-435 melanoma is 26.3%; in the assay with SW-620 colon it was 59.6%; in the assay on MCF7 breast, 24.7%; in the assay with HCT-116 colon, 34%; with HCC-2998 colon, 83.4%; in the assay on KM12 colon it was 47.7%.

In the case of `COc1ccc(C(=O)c2cc(C)c(OC)c(C)c2)c(OC)c1NC(C)=O`, the growth in the assay on SR leukemia was 29.3%; in the assay on RPMI-8226 leukemia it was 21.2%; in the assay on OVCAR-8 ovarian, 16.9%; in the assay with OVCAR-5 ovarian, 37.8%; in the assay with OVCAR-4 ovarian it was 61.6%; with SK-OV-3 ovarian it was 11%. Moreover, the growth was 31.5% in the assay on IGROV1 ovarian; 5.93% (active) in the assay with OVCAR-3 ovarian; 14.4% with HS 578T breast; 0.837% (active) with NCI/ADR-RES ovarian; 60.6% in the assay on T-47D breast; 16.3% in the assay on BT-549 breast. Moreover, the growth in the assay on MDA-MB-435 melanoma is -65.2% (active); in the assay with SW-620 colon, 21.2%; in the assay on MCF7 breast, 20.8%; with HCT-116 colon it was 8.06% (active); with HCC-2998 colon it was 13.8%; in the assay on KM12 colon it was 8.12% (active).

In the case of `O=C1Nc2cc(-c3cccc(O)c3)ccc2/C1=C/c1ccc[nH]1`, the growth with SR leukemia is 4.14% (active); in the assay on RPMI-8226 leukemia it was -15% (active); in the assay with OVCAR-8 ovarian, 26.6%; in the assay on OVCAR-5 ovarian it was 19.4%; in the assay with OVCAR-4 ovarian, 25.4%; with SK-OV-3 ovarian, 3.46% (active). In addition, the growth in the assay with IGROV1 ovarian was 8.78% (active); with OVCAR-3 ovarian, -1.19% (active); in the assay with HS 578T breast, -4.18% (active); with NCI/ADR-RES ovarian, 23.8%; in the assay with T-47D breast, -0.905% (active); in the assay with BT-549 breast, 0.113% (active). Also, the growth with MDA-MB-435 melanoma was 5.05% (active); with SW-620 colon it was 18.9%; in the assay with MCF7 breast, 10.5%; in the assay on HCT-116 colon, 11.6%; in the assay with HCC-2998 colon it was 14.8%; with KM12 colon, 0.211% (active).

Take `O=S(=O)(NCCCNc1nccc(-c2c(-c3cccc(F)c3)nc3sccn23)n1)c1cccc(F)c1`: the growth in the assay on SR leukemia was 64.9%; in the assay on RPMI-8226 leukemia, 28%; with OVCAR-8 ovarian, 18.4%; in the assay with OVCAR-5 ovarian, 110%; with OVCAR-4 ovarian it was 26.8%; in the assay with SK-OV-3 ovarian it was 66%. Besides, the growth in the assay with IGROV1 ovarian was 18.9%; in the assay on OVCAR-3 ovarian it was 50.7%; in the assay on HS 578T breast, 63.7%; with NCI/ADR-RES ovarian, 17.6%; in the assay on T-47D breast it was -2.25% (active); in the assay with BT-549 breast it was 33.3%. For the same molecule, the growth in the assay with MDA-MB-435 melanoma was 24%; with SW-620 colon, 76.7%; with MCF7 breast it was 33.7%; in the assay with HCT-116 colon it was 48%; with HCC-2998 colon, 99.3%; with KM12 colon, 30%.

`NS(=O)(=O)c1ccc(Cn2c(SCC(=O)N/N=C/c3ccccc3O)nc3ccccc3c2=O)cc1`: the growth is 26.6% with SR leukemia; 49.7% in the assay with RPMI-8226 leukemia; 44.3% in the assay on OVCAR-8 ovarian; 68.4% in the assay with OVCAR-5 ovarian; 40.7% with OVCAR-4 ovarian; 73% in the assay on SK-OV-3 ovarian. Further, the growth in the assay with IGROV1 ovarian was 62.3%; with OVCAR-3 ovarian, 13.4%; with HS 578T breast, 71.6%; with NCI/ADR-RES ovarian it was 98.3%; in the assay on T-47D breast it was 33.3%; with BT-549 breast, 56.1%. For the same molecule, the growth was 71.7% in the assay on MDA-MB-435 melanoma; 60.4% in the assay with SW-620 colon; 50% in the assay with MCF7 breast; 42.7% in the assay on HCT-116 colon; 50.7% with HCC-2998 colon; 39.2% in the assay on KM12 colon.

Turning to `CCCCCN1C=C/C(=C\C(=O)N(C)c2ccc(Oc3ccccc3)cc2)c2ccccc21`, the growth in the assay with SR leukemia was 82.1%; with RPMI-8226 leukemia, 68.6%; in the assay on OVCAR-8 ovarian, 80.3%; in the assay on OVCAR-5 ovarian, 92.9%; in the assay on OVCAR-4 ovarian, 58.3%; in the assay on SK-OV-3 ovarian, 87.3%. Also, the growth with IGROV1 ovarian is 58.1%; in the assay on OVCAR-3 ovarian, 83.6%; in the assay with HS 578T breast it was 99.5%; in the assay on NCI/ADR-RES ovarian it was 100%; with T-47D breast it was 54.1%; in the assay on BT-549 breast, 91.4%. The growth with MDA-MB-435 melanoma is 91.4%; in the assay on SW-620 colon it was 84.3%; in the assay with MCF7 breast, 66.7%; in the assay on HCT-116 colon it was 58.7%; with HCC-2998 colon it was 86.7%; with KM12 colon, 90.5%.

Consider `COc1cc2c(c(O)c1Cl)C(=O)c1c(O)cc(C[C@H](C)O)cc1[C@H]2[C@H]1c2cc(C[C@H](C)O)cc(O)c2C(=O)c2c1cc(OC)c(Cl)c2O`, for which the growth is 12.3% in the assay with SR leukemia; 14.1% in the assay with RPMI-8226 leukemia; 12.8% in the assay on OVCAR-8 ovarian; 8.75% (active) in the assay with OVCAR-5 ovarian; 12.7% in the assay on OVCAR-4 ovarian; 8.1% (active) with SK-OV-3 ovarian. Also, the growth in the assay on IGROV1 ovarian was 10.4%; with OVCAR-3 ovarian, -20.4% (active); in the assay with HS 578T breast, 11%; in the assay with NCI/ADR-RES ovarian, 71.3%; in the assay with T-47D breast it was 10.5%; with BT-549 breast, 17.2%. Also, the growth with MDA-MB-435 melanoma is 11.3%; in the assay on SW-620 colon, 17.8%; with MCF7 breast it was 7.74% (active); in the assay with HCT-116 colon, 9.53% (active); in the assay with HCC-2998 colon, 25.9%; in the assay on KM12 colon it was 11.2%.
